ER stress surv = ER stress cell death inhibition; CSM14.1 thapsigargin ER stress survival, ATP luminescence; relative survival (cellular ATP), % at 15 µg/mL (by protocol); hit rate 0.33% among 48,000; AID 1010;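 active = survival measured by cellular ATP above 50% at 15 µg/ml in the first screen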;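 also: cell death triggered by about 15 µM thapsigargin; ATP read 24 h after thapsigargin was added; plate controls were thapsigargin with DMSO for no effect and DMSO without thapsigargin for full effect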
Starred values were filed as active, the others as inactive. The sample as a whole holds a higher share of hits than the screen did.

SMILES | ER stress surv
COc1ccc(/C=C/C(=O)Nc2ccc3nn(-c4ccc(F)cc4)nc3c2)cc1 | -4.6
CCCOc1ccc(C2Nc3ccccc3NC3=C2C(=O)CC(c2ccc(OC)c(OC)c2)C3)cc1 (stereo not given) | 103.4*
CN(C)CCN(Cc1ccccc1)c1ccnc(N(C)C)c1C#N | -4.0
O=C(/C=C/c1ccc([N+](=O)[O-])o1)c1ccc(Br)cc1 | 4.4
Cc1ccc(-n2nc3ccc(NC(=S)NC(=O)c4ccccc4Cl)cc3n2)cc1Cl | 2.9
O=C(c1cccc(F)c1)N1CCN(Cc2cccc(Oc3ccccc3)c2)CC1 | 60.2*
CCC/C(O)=C1\C(=O)CC(C)(C)CC1=Nc1ccccc1 | 5.8
NC(=O)c1ccccc1N=Cc1cccc([N+](=O)[O-])c1 | 1.2
C=CCNC(=S)Nc1c(C)n(C)n(-c2ccccc2)c1=O | 6.6
O=C(NCc1ccncc1)C(=O)Nc1nc(C23CC4CC(CC(C4)C2)C3)cs1 | 88.4*
COc1ccc(C(=O)N/C(=C\c2ccccc2)C(=O)NCCCN(C)C)cc1 | -0.6
CCOc1ccc(S(=O)(=O)N(CC(=O)Nc2ccccc2OCC)c2ccc(C)cc2)cc1 | 66.5*
COc1ccc(-c2nnc(SCc3ccccc3[N+](=O)[O-])n2-c2ccccc2)cc1 | 13.9
CCOc1ccc(C2Nc3ccccc3NC3=C2C(=O)CC(c2ccc(OC)cc2)C3)cc1OC (stereo not given) | 4.9
N#C/C(=C/c1ccc(I)o1)c1ccc(F)cc1 | -2.7
CCN(CC)c1ccc(Nc2nc(-c3c(C)nc4sccn34)cs2)cc1 | 23.9
CN1CCO/C1=C(C#N)\C=C1\Nc2ccccc2C1=O | -4.8
O=C1/C(=C/c2ccc(Cl)cc2Cl)SC(=S)N1c1ccc(Br)cc1 | 20.1
CCC(=O)N1c2ccccc2NC2=C(C(=O)CC(C)(C)C2)C1c1ccc(N(CC)CC)cc1 (stereo not given) | 53.3*
CCOC(=O)C1=C(C)OC(N)=C(C(=O)OCC)C1c1ccc([N+](=O)[O-])cc1 (stereo not given) | -3.3
CCOc1ccc(-c2nnc(-c3ccc4c(c3)OCO4)o2)cc1 | 7.6
COc1ccc(/C=C2/SC(=Nc3ccccc3Cl)NC2=O)c2ccccc12 | 5.5
CC1(C)CC(=O)C2=C(C1)Nc1ccccc1NC2c1ccc(-c2ccccc2)cc1 (stereo not given) | 121.1*
Cc1ccc(C2(c3ccc(C)cc3)CC2C(=O)Nc2cccnc2)cc1 (stereo not given) | 78.5*
COc1ccc(C2CC(=O)C3=C(C2)Nc2ccccc2NC3c2ccc(OCc3ccccc3)c(OC)c2)cc1OC (stereo not given) | 125.1*
SMILES | ER stress surv
O=C(NCc1ccco1)/C(=C/c1ccc([N+](=O)[O-])cc1)NC(=O)c1ccccc1Cl | 10.1
CC(C)CC(=O)N1CCN(Cc2cccc(Oc3ccccc3)c2)CC1 | 2.1
CCOC(=O)/C(C#N)=C\c1cccn1C | 0.4
Cc1cc(C)c(OCCCCn2ccnc2)c(C)c1 | -4.5
CCc1ccccc1NCC(O)Cn1c2ccccc2c2ccccc21 (stereo not given) | 5.4
CC1(C)CC(=O)C2=C(C1)Nc1ccccc1N(C(=O)c1ccccc1)C2c1ccc(C#N)cc1 (stereo not given) | 16.5
COc1ccc(C2Nc3ccc(C(=O)c4ccccc4)cc3NC3=C2C(=O)CCC3)c(OC)c1 (stereo not given) | 3.3
COc1ccccc1C1Nc2ccc(C(=O)c3ccccc3)cc2NC2=C1C(=O)CCC2 (stereo not given) | 10.2
COc1ccc(C2CC(=O)C3=C(C2)Nc2ccccc2NC3c2ccc(SC)cc2)cc1OC (stereo not given) | 112.2*
O=[N+]([O-])c1cc(-n2ncnc2-c2ccccc2C(F)(F)F)ccc1Cl | -6.6
O=C(NC(c1ccccc1)c1ccc2cccnc2c1O)c1ccccc1 (stereo not given) | 3.2
O=C(c1cccc(C(=O)N2CCN(c3cccc(Cl)c3)CC2)c1)N1CCN(c2cccc(Cl)c2)CC1 | 98.6*
CC(=O)NC(c1ccc2c(c1)OCO2)c1ccc2cccnc2c1O (stereo not given) | 77.3*
Cc1ccc(N(Cc2ccc(C(=O)N/N=C/c3ccc(OC4CSC4)cc3)cc2)S(C)(=O)=O)cc1C | 43.4
COc1ccc(/C(O)=C2/C(=O)C(=O)N(CCCCCC(=O)O)C2c2cccc(F)c2)cc1 (stereo not given) | 10.5
COc1ccc(C2CC(=O)C3=C(C2)Nc2ccccc2NC3c2ccccc2C(F)(F)F)cc1OC (stereo not given) | 124.1*
CCCOC(=O)c1ccc(NC(=O)c2cc3ccccc3oc2=O)cc1 | 8.2
CCOc1cccc2c1N(C(=O)c1cccc(F)c1)C(C)(C)c1ssc(=S)c1-2 | 12.5
COc1ccc(C2CC(=O)C3=C(C2)Nc2ccccc2NC3c2ccccc2Cl)cc1 (stereo not given) | 101.1*
O=C(N/N=C/c1ccccc1OCc1ccccc1)c1ccccc1O | -18.8
COCCOC(=O)c1ccc(NC(=O)COc2ccc(C)c(C)c2)cc1 | 11.2
Cc1ccc(-c2cc(C(F)(F)F)n3ncc(C(=O)N(C)Cc4ccccc4)c3n2)cc1 | 4.6
CC(NC(=O)c1ccccc1)C12CC3CC(CC(C3)C1)C2 (stereo not given) | 0.7
O=C(O)/C=C/C(=O)Nc1ccc(OC(F)(F)Cl)cc1 | 107.5*
CCc1cc2c(N3CCCCC3)ncnc2s1 | -0.7
SMILES | ER stress surv
C(=C\c1ccccc1)/CN1CCN(c2ncnc3c2cnn3-c2ccccc2)CC1 | 12.8
O=C(NCc1ccncc1)C(=O)Nc1nccs1 | 8.0
CN(Cc1ccccc1)C(NC(=O)c1ccccc1[N+](=O)[O-])C(Cl)(Cl)Cl (stereo not given) | -1.6
CCC(=O)N1c2ccccc2NC2=C(C(=O)CC(c3ccccc3)C2)C1c1ccc(F)cc1 (stereo not given) | 106.0*
COc1cc(OC)cc(C(=O)N2CCN(Cc3ccco3)CC2)c1 | -2.3
COc1ccc(OC)c(NC(=S)NC(NC(=O)c2ccccc2Cl)C(Cl)(Cl)Cl)c1 (stereo not given) | -1.0
O=C(N/N=C/c1ccc(Cl)cc1)c1ccc(O)cc1 | -16.5
COc1ccc(OCC(=O)N/N=C/c2ccc(C)cc2)cc1 | 7.8
O=S(=O)(c1ccccc1)N1CCN(Cc2ccccc2F)CC1 | -9.3
COc1cccc2cc(-c3csc(Nc4ccccc4C)n3)c(=O)oc12 | 1.8
CCc1cc2c(N3CCN(Cc4ccc(Cl)cc4Cl)CC3)ncnc2s1 | 98.3*
Cc1ccc(C(=O)Nc2ccc(S(=O)(=O)N3CCCC3)cc2)cc1 | 0.1
COc1ccc(OC)c(-c2nc(-c3ccccc3)c(-c3cccs3)[nH]2)c1 | 7.0
O=c1c(=Nc2nn[nH]n2)c(=O)c2ccccc12 | 21.3
COc1ccc(C2CC(=O)C3=C(C2)Nc2ccccc2NC3c2ccc(-c3ccccc3)cc2)cc1OC (stereo not given) | 5.8
O=C1C=C(Nc2ccccc2C(=O)O)CC(c2ccccc2)C1 (stereo not given) | 12.4
O=C(/C=C/c1ccc2c(c1)OCO2)c1ccc(Br)cc1 | 3.6
Cn1c(=O)c2c3c(sc2n2c(SCC(=O)c4ccc(Br)cc4)nnc12)CCC3 | 2.3
Cc1cc(/C=C2\NC(=O)NC2=O)c(C)n1-c1cccc([N+](=O)[O-])c1 | 15.2
COc1ccc(C2CC(=O)C3=C(C2)Nc2ccccc2NC3c2ccc(OC)c(OC)c2)cc1 (stereo not given) | 12.3
COc1ccc(C2CC(=O)C3=C(C2)Nc2ccccc2NC3c2ccccc2Br)cc1OC (stereo not given) | 5.0
COc1cccc(C2NC(=S)NC(C)=C2C(=O)Nc2ccccc2OC)c1 (stereo not given) | 6.5
Cc1ccnc(NC(=O)CSc2nc3ccccc3[nH]2)c1 | -1.4
